Inconclusive results are not listed. Activity calls are given as the source filed them. Calls come from the whole dose curve; as a rule, active = well fitted inhibition curve with a large enough effect; inconclusive = small, poorly fitted or top-dose-only effect; inactive = no such curve, though single readings can be large or run the other way.
Assay: BET inhibitor-based combinations targeting novel dependencies in MECOM-rearranged (r) AML: SET-2 cell line (AID 2202231);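 for viability: plate controls were DMSO treated cells for no effect and wells without cells for full effect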
Settings: SET-2 AML cells viability, CellTiter-Glo luminescence, 48 h; viability: hits give low values, concentration not given here
Summary of the method: (§1)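 Cells were plated at 500 per well and exposed to an 11-point dose series of each drug for 48 hr. Viability was measured by CellTiter-Glo luminescence, normalized to DMSO and empty-well controls, and summarized as AUC and per-cell-line Z-AUC.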
Note: nearly all actives have a fitted effect of over 35% in size.
Potency is the fitted concentration of half-maximal effect.

Structure (SMILES) | viability | Potency
CCOC(=O)C1=C(N)Oc2ccc(Br)cc2C1C(C#N)C(=O)OCC (stereo not drawn) | 112% (inactive) | –
Cn1cc(-c2ccc3ncc(Cc4ccc5ncccc5c4)n3n2)cn1 | 105% (inactive) | –
Oc1ccc(Nc2nc(-c3ccc(Cl)cc3)cs2)cc1 | – | 9.34 µM (active)
C=CC(=O)Nc1cccc(Nc2nc(Nc3ccc(Oc4ccnc(C(=O)NC)c4)cc3)ncc2F)c1 | – | 23.5 µM (active)

Assay: BET inhibitor-based combinations targeting novel dependencies in MECOM-rearranged (r) AML: OCI-AML3 cell line (AID 2202232);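 for viability (% of control): plate controls were DMSO vehicle wells for no effect and wells without cells for full effect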
Settings: CellTiter-Glo luminescence, 48 h; Potency: OCI-AML3 viability; series mostly up to 46 µM; viability (% of control): at the top concentration
Summary of the method: as §1

Structure (SMILES) | viability (% of control) | Potency
CCOC(=O)C1=C(N)Oc2ccc(Br)cc2C1C(C#N)C(=O)OCC (stereo not drawn) | 95.5% (inactive) | –
Cn1cc(-c2ccncc2)c(-c2ccc(OCc3ccc4ccccc4n3)cc2)n1 | – | 11.8 µM (active)
Cc1ccc(CN2CCNCC2)cc1NC(=O)CNc1ccc(F)c(F)c1 | 87.4% (inactive) | –
C=CC(=O)Nc1cccc(Nc2nc(Nc3ccc(Oc4ccnc(C(=O)NC)c4)cc3)ncc2F)c1 | – | 18.6 µM (active)
